Results reported in PubChem BioAssay (NCATS).
Records with an inconclusive call do not appear. Active and inactive are the calls of the source. Calls follow the shape of the dose curve; as a rule, active = well fitted curve in the direction sought with a large enough effect; inconclusive = small, poorly fitted or top-dose-only effect, or another doubt; inactive = no such curve, though single readings can be large; an effect the other way counts as inactive or inconclusive.

Key:
[1] = qHTS of pediatric cancer cell lines to identify multiple opportunities for drug repurposing: Primary screen for BT-37 cells (AID 1347094); also: series mostly up to about 57 µM
Procedure, shortened: (§1)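 Viability was measured as metabolically active cells after 48 hours of treatment, read by CellTiter-Glo luminescence. Compounds were tested at multiple final concentrations, giving concentration-response curves.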

[2] = qHTS of pediatric cancer cell lines to identify multiple opportunities for drug repurposing: Primary screen for NB-EBc1 cells (AID 1347095); also: potency is read from the fitted curve at half-maximal effect
Procedure, shortened: as §1

[3] = qHTS of pediatric cancer cell lines to identify multiple opportunities for drug repurposing: Primary screen for U-2 OS cells (AID 1347096); also: nearly all actives have a fitted effect of over 50% in size
Procedure, shortened: (§2)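 Cells (500-1,000/well) rested 5 h, then received compounds for 48 h; metabolically active cells were measured by CellTiter-Glo luminescence. Final concentrations spanned up to 46 µM (MIPE, 11-point) or 0.59 nM-46 µM (NPC, 8-point) in primary screens, 11-point in follow-ups.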

[4] = qHTS of pediatric cancer cell lines to identify multiple opportunities for drug repurposing: Primary screen for Saos-2 cells (AID 1347097); also: nearly all actives have a fitted effect of over 40% in size
Procedure, shortened: as §1

[5] = qHTS of pediatric cancer cell lines to identify multiple opportunities for drug repurposing: Primary screen for SK-N-SH cells (AID 1347098);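 also: DMSO served as neutral control and bortezomib at 2.3 µM as positive control; nearly all actives have a fitted effect of over 65% in size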
Procedure, shortened: as §2

[6] = qHTS of pediatric cancer cell lines to identify multiple opportunities for drug repurposing: Primary screen for NB1643 cells (AID 1347099); also: nearly all actives have a fitted effect of over 50% in size
Procedure, shortened: as §1

[7] = qHTS of pediatric cancer cell lines to identify multiple opportunities for drug repurposing: Primary screen for LAN-5 cells (AID 1347100)
Procedure, shortened: as §2

[8] = qHTS of pediatric cancer cell lines to identify multiple opportunities for drug repurposing: Primary screen for BT-12 cells (AID 1347101); also: nearly all actives have a fitted effect of over 25% in size
Procedure, shortened: as §2

[9] = qHTS of pediatric cancer cell lines to identify multiple opportunities for drug repurposing: Primary screen for Rh18 cells (AID 1347102); also: nearly all actives have a fitted effect of over 65% in size
Procedure, shortened: as §2

[10] = qHTS of pediatric cancer cell lines to identify multiple opportunities for drug repurposing: Primary screen for OHS-50 cells (AID 1347103); also: nearly all actives have a fitted effect of over 40% in size
Procedure, shortened: as §2

Measured: Potency

O=C1c2ccccc2C(=O)c2ccccc21
inactive: [1] | [2] | [3] | [4] | [5] | [6] | [7] | [8] | [9] | [10]

CCC(C)(C)c1ccc(O)cc1
inactive: [1] | [2] | [3] | [4] | [5] | [6] | [8] | [9]

COP(=S)(OC)Oc1ccc(SC)c(C)c1
inactive: [1] | [2] | [3] | [4] | [5] | [6] | [8] | [9] | [10]

C#CC(O)(C=CCl)CC (stereo not drawn)
inactive: [1] | [2] | [3] | [4] | [5] | [6] | [8] | [9] | [10]

C[C@@H]1CC2=CC(=O)CC[C@@H]2[C@H]2CC[C@@]3(C)[C@@H](CC[C@]3(C)O)[C@@H]21
inactive: [1] | [2] | [3] | [4] | [5] | [6] | [7] | [9]

CC(=O)OCC1=C(C(=O)O)N2C(=O)[C@@H](N)[C@H]2SC1
inactive: [1] | [2] | [3] | [4] | [5] | [6] | [7] | [8] | [9] | [10]

NC(=O)c1cc([N+](=O)[O-])cc([N+](=O)[O-])c1
inactive: [1] | [2] | [3] | [4] | [5] | [6] | [7] | [8] | [9] | [10]

O=c1oc2ccccc2c(O)c1Cc1c(O)c2ccccc2oc1=O
inactive: [1] | [3] | [4] | [5] | [6] | [7] | [8] | [9] | [10]
active: [2] 15 µM

CC(Cc1ccccc1)NCCn1cnc2c1c(=O)n(C)c(=O)n2C (stereo not drawn)
inactive: [1] | [2] | [3] | [4] | [5] | [6] | [7] | [9] | [10]

CCC1(c2ccccc2)C(=O)N(COC)C(=O)N(COC)C1=O
inactive: [1] | [2] | [3] | [4] | [5] | [6] | [7] | [8] | [9] | [10]

Nc1ccccc1
inactive: [1] | [2] | [3] | [4] | [5] | [6] | [7] | [8] | [9] | [10]

O=C1OC(c2ccc(O)c(S(=O)(=O)O)c2)(c2ccc(O)c(S(=O)(=O)O)c2)c2c(Br)c(Br)c(Br)c(Br)c21
inactive: [1] | [2] | [3] | [4] | [5] | [6] | [7] | [8] | [9] | [10]
